This is part of a sample that, as a whole, favours compounds with a hit. Of some 83,000 tested, about 20% had one in any assay.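 Each cell line was grown in a 96-well plate and treated with one concentration of compound for 48 hours. Values below 10 were considered active.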 Unmarked numbers belong to inactive results. Activity calls are given as the source filed them.
Experiments:
Assay in all cases: NCI-60 one-dose screen, 48 h (100 = growth as untreated, 0 = no growth, -100 = all killed)
Details in all cases: 10 µM unless noted
SR leukemia = system: SR leukemia
RPMI-8226 leukemia = system: RPMI-8226 leukemia
OVCAR-8 ovarian = system: OVCAR-8 ovarian
OVCAR-5 ovarian = system: OVCAR-5 ovarian
OVCAR-4 ovarian = system: OVCAR-4 ovarian
SK-OV-3 ovarian = system: SK-OV-3 ovarian
IGROV1 ovarian = system: IGROV1 ovarian
OVCAR-3 ovarian = system: OVCAR-3 ovarian
HS 578T breast = system: HS 578T breast
NCI/ADR-RES ovarian = system: NCI/ADR-RES ovarian
T-47D breast = system: T-47D breast
BT-549 breast = system: BT-549 breast
MDA-MB-435 melanoma = system: MDA-MB-435 melanoma
SW-620 colon = system: SW-620 colon
MCF7 breast = system: MCF7 breast
HCT-116 colon = system: HCT-116 colon
HCC-2998 colon = system: HCC-2998 colon
KM12 colon = system: KM12 colon

| SMILES | growth (SR leukemia) | growth (RPMI-8226 leukemia) | growth (OVCAR-8 ovarian) | growth (OVCAR-5 ovarian) | growth (OVCAR-4 ovarian) | growth (SK-OV-3 ovarian) | growth (IGROV1 ovarian) | growth (OVCAR-3 ovarian) | growth (HS 578T breast) | growth (NCI/ADR-RES ovarian) | growth (T-47D breast) | growth (BT-549 breast) | growth (MDA-MB-435 melanoma) | growth (SW-620 colon) | growth (MCF7 breast) | growth (HCT-116 colon) | growth (HCC-2998 colon) | growth (KM12 colon) |
| --- | --- | --- | --- | --- | --- | --- | --- | --- | --- | --- | --- | --- | --- | --- | --- | --- | --- | --- |
| COc1ccccc1NC(=O)n1c(=O)cc(C)c2ccc(O)cc21 | 118% | 109% | 106% | 112% | 110% | 100% | 113% | 113% | 110% | 107% | 99.8% | 107% | 105% | 109% | 101% | 107% | 95.9% | 101% |
| O=C(/C=C/c1ccc(Cl)cc1)c1ccc(-n2cc(CN3CCN(c4cc5c(cc4F)c(=O)c(C(=O)O)cn5C4CC4)CC3)nn2)cc1 | 13.1% | 11.5% | 83.6% | 100% | 94.4% | 84.6% | 59% | 90.5% | 65.3% | 94.8% | 93.4% | 90% | 82.2% | 81.7% | 51.2% | 2.68% (active) | 90.7% | 86.4% |
| COc1cccc(C2C(C#N)=C(N)Oc3c2ccc2ccccc32)c1 (stereo unspecified) | 18.1% | 20.7% | 21.4% | 40.5% | 66.2% | 40.1% | 18.3% | -8.8% (active) | 52.1% | 6.19% (active) | 69.5% | 28.3% | 6.77% (active) | 30.3% | 10.8% | 5.1% (active) | 23.6% | 11.9% |
| c1ccc2cc(Cn3cc[n+](Cc4ccc5ccccc5c4)c3)ccc2c1 | 22.3% | -0.408% (active) | 10.9% | 43% | 0.592% (active) | 33.2% | -2.69% (active) | 14.5% | 58.8% | 99.5% | -5.37% (active) | 2.35% (active) | 7.71% (active) | 58% | 37.2% | 41% | 26.5% | -1.63% (active) |
| CC(=O)OCCOc1cc(Cl)c(Cl)cc1Cl | 97.2% | 93.3% | 103% | 90.6% | 108% | 107% | 130% | 118% | 103% | 105% | 101% | 91.7% | 106% | 104% | 104% | 102% | 97.9% | 103% |
| Cc1c(N2CCCCC2)[nH]c2ccccc12 | 119% | 62.6% | 105% | 124% | 142% | 118% | 136% | 125% | 96.2% | 107% | 110% | 121% | 103% | 100% | 111% | 105% | 113% | 113% |
| CO[C@H]1CC(c2ccc[nH]2)=N[C@]12O[C@@H](C)C[C@@H]1CCCCCCCc3ccc([nH]3)[C@H]12 | 9.34% (active) | -1.79% (active) | 14.8% | 29.7% | 29.2% | 30% | 28.9% | 29.2% | 29.2% | 17.1% | 11.8% | 33.7% | 15.2% | 21.5% | 16.5% | 8.1% (active) | 22.1% | 18.3% |
| COc1cc2nc3cc([N+](=O)[O-])ccc3c(NCCCNCCO)c2cc1OC | -12.4% (active) | -1.84% (active) | -28.9% (active) | -15.2% (active) | -47.2% (active) | -59% (active) | -29.9% (active) | -44.6% (active) | -16.1% (active) | 93.3% | -30.1% (active) | -73.4% (active) | -100% (active) | -25% (active) | -28.5% (active) | -33.7% (active) | -47.9% (active) | -33.6% (active) |
| O=C(OCC(O)C(=O)NC12CC3CC(CC(C3)C1)C2)c1cccc(Br)c1 (stereo unspecified) | 84.9% | 94.6% | 95.9% | 101% | 98.2% | 102% | 103% | 109% | 95.7% | 101% | 93.2% | 115% | 97% | 99.2% | 91.7% | 99% | 114% | 107% |
| CC/C(=C(/c1ccc(Cl)cc1)c1ccc(OCCN2CCCC2)cc1)c1ccccc1 | -10.5% (active) | 7.58% (active) | 69.7% | 82.4% | 72.2% | 104% | 76.6% | 70.2% | 71.3% | 80.1% | 47.6% | 77.8% | 60.2% | 11.8% | 23.1% | 29.7% | 97.6% | 37.1% |
| COC(=O)c1cc(-c2cc(OC)c(OC)c(OC)c2)[nH]c1N/N=C/c1c(Cl)cccc1Cl | -17.6% (active) | 18.4% | 5.44% (active) | 22.7% | 5.08% (active) | 28.3% | -54.8% (active) | 9.29% (active) | -5.55% (active) | 6.82% (active) | 9.55% (active) | 128% | -2.15% (active) | 44.9% | 7.14% (active) | 5.15% (active) | -62% (active) | 15% |
| COC(=O)[C@H](C)NC(=O)[C@@H]1CCCN1C(=O)CNC(=O)[C@H](C)N | 114% | 116% | 105% | 114% | 89.1% | 102% | 109% | 112% | 99.8% | 106% | 97.6% | 109% | 102% | 105% | 110% | 99.6% | 106% | 104% |
| Nc1cc(-c2ccc(Cl)cc2)nn1-c1nc(-c2ccc(Br)cc2)cs1 | 91.3% | 100% | 103% | 93.7% | 103% | 92.4% | 99.9% | 106% | 98% | 105% | 98.2% | 100% | 99.7% | 106% | 89.8% | 94.4% | 101% | 104% |
| CC1=C(C(=O)OCc2ccccc2)C(c2ccc3c(c2)OCO3)n2c(nc3ccccc32)N1 (stereo unspecified) | 9.81% (active) | 39.8% | 46.7% | 64.4% | 73.8% | 41.7% | 41.4% | 12.1% | 0.752% (active) | 23.2% | 40.9% | 50.5% | -35.4% (active) | 17.6% | 20.6% | 18.8% | 56.4% | 17.3% |
| Oc1ccc(C2OCCO2)c2cccnc12 | 31.8% | 29.6% | 24.6% | 59.3% | 15.3% | 93.5% | 74.2% | 4.41% (active) | 76.4% | 27.5% | 26.2% | 64.2% | 49.4% | 22.3% | 7.84% (active) | 8.85% (active) | 96.6% | 72.4% |
| Cc1c2ccncc2c(C)c2c1c1ccccc1n2CCCCCC(=O)O | 65.1% | 86.3% | 79.5% | 109% | 94.3% | 95.6% | 76.9% | 93.1% | 88.5% | 80.1% | 86.5% | 89.4% | 99.2% | 82.4% | 77.6% | 75.8% | 104% | 82.3% |
| O=C(CSc1nc(-c2ccccc2)cn1-c1ccc(Cl)cc1)c1ccc([N+](=O)[O-])cc1 | 72.2% | 80.4% | 94.1% | 95.4% | 92.8% | 96.6% | 96.5% | 78.8% | 62.8% | 91.2% | 71.3% | 86.8% | 83.5% | 73.8% | 76.1% | 66.9% | 99.6% | 82.6% |
